Reference: ChEMBL document CHEMBL3988442, “University of Dundee, Small-Polar-MMV Screening Library” (2021)
For part of these data: Potency and affinity values are given separately.

Experiments:
Design in all cases: scale not given: direction of the effect not stated beside the values
[1] = target: Protein translocase subunit SecA (Escherichia coli (strain K12)) (UniProt P10408); experiment: Assay to Identify E. coli SecA ATPase Inhibitors; assay type: functional; settings: 30 µM
[2] = target: T1, Ubiquitin-activating enzyme e1, putative (Leishmania donovani (strain BPK282A1)) (UniProt E9BSI1); experiment: Leishmania donovani Ubiquitin Activating Enzyme (LdE1); assay type: functional; settings: 30 µM
T1 sequence (whole entry): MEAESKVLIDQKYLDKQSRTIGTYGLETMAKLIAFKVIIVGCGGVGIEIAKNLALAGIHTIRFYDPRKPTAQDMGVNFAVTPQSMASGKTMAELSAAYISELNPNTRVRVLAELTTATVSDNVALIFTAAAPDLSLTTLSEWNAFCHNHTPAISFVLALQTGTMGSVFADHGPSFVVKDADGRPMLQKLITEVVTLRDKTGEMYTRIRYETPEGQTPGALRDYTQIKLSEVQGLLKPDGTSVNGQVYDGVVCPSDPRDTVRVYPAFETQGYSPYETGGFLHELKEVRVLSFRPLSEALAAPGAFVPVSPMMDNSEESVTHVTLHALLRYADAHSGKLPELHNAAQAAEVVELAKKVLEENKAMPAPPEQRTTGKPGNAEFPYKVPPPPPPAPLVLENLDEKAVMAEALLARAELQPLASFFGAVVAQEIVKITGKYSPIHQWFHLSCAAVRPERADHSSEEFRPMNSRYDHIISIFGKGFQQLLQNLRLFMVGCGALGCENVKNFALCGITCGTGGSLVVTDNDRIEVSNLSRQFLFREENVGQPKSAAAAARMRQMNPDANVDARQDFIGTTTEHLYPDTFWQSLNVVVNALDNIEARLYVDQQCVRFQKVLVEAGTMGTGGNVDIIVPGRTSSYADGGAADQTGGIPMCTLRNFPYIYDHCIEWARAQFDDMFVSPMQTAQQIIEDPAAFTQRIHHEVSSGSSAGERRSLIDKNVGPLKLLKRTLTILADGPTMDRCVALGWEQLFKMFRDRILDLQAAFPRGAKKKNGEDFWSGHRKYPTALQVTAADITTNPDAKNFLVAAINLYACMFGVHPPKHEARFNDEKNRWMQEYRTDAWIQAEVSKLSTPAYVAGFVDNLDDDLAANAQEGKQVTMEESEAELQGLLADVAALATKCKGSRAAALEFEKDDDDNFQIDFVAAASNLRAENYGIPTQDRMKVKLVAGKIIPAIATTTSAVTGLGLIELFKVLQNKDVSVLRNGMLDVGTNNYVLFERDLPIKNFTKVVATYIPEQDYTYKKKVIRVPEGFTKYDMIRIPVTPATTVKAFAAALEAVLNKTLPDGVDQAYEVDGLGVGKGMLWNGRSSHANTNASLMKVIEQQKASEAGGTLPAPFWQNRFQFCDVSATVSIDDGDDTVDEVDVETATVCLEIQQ

[3] = target: Sialic acid-binding Ig-like lectin 9 (Homo sapiens) (UniProt Q9Y336); experiment: Hs-Siglec9 ALPHAscreen SOP 20170721; settings: 10 µM
Sialic acid-binding Ig-like lectin 9 (Homo sapiens), sequence (Q9Y336 whole entry): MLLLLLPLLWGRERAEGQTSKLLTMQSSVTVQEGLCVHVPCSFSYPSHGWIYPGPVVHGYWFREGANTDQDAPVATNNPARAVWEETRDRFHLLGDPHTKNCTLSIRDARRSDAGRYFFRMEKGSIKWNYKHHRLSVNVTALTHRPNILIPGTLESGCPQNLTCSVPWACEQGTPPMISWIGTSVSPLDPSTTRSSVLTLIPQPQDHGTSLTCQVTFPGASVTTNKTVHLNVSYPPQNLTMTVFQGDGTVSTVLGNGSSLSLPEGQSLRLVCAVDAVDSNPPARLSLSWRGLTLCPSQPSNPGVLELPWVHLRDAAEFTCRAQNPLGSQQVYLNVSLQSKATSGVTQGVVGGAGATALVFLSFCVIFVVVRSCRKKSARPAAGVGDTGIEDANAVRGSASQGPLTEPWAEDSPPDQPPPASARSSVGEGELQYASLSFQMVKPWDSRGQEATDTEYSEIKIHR

Trypanosoma cruzi = experiment: Trypanosoma cruzi phosphomannomutase and mannose-1-phosphate guanylyltransferase assay; assay type: functional; settings: 10 µM
[4] = target: T2, Arginase-2, mitochondrial (Homo sapiens) (UniProt P78540); experiment: in vitro enzyme assay to detect the production of urea directly proportional to the activity of Arginase II; assay type: functional; settings: 33.3 µM; also: in the data most compounds retested in dose-response had high values
T2 sequence (whole entry): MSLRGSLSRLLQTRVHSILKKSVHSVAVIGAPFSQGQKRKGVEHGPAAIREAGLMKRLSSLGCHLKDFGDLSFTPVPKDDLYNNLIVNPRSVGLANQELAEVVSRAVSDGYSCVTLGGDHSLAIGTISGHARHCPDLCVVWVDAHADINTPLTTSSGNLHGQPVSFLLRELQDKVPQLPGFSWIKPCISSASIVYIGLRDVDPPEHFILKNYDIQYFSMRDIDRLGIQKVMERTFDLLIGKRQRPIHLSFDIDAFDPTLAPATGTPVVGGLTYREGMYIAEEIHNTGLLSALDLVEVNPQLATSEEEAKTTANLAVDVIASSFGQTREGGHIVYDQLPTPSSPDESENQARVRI

[5] = target: T3, Proteasome subunit beta (Trypanosoma cruzi) (UniProt O96673); experiment: Trypanosoma cruzi proteasome chymotrypsin-like activity (TcProtChymo) assay.; also: in the data most compounds retested in dose-response had high values; assay type: functional; settings: 9.37 µM
T3 sequence (whole entry): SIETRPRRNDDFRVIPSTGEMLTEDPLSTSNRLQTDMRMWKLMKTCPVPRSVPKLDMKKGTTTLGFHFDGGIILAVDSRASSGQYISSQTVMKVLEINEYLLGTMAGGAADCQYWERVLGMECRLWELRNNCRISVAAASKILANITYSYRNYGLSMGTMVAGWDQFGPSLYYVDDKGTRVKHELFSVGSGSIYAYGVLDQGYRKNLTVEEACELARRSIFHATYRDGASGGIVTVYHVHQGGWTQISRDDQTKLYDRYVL

Homo sapiens = organism: Homo sapiens; experiment: To identify inhibition of the IFN signalling (Jak-Stat) pathway via expression of an eGFP reporter gene under the control of an IFN-stimulated response element (ISRE) containing MxA promoter.; assay type: functional; settings: 30 µM
[6] = target: T4, Tyrosyl-tRNA synthetase, putative (Trypanosoma cruzi (strain CL Brener)) (UniProt Q4DSP6); experiment: Trypanosoma cruzi tyrosyl tRNA synthetase (TcYRS) _High Tyrosine SOP; assay type: functional; settings: 30 µM; also: in the data most compounds retested in dose-response had high values
T4 sequence (whole entry): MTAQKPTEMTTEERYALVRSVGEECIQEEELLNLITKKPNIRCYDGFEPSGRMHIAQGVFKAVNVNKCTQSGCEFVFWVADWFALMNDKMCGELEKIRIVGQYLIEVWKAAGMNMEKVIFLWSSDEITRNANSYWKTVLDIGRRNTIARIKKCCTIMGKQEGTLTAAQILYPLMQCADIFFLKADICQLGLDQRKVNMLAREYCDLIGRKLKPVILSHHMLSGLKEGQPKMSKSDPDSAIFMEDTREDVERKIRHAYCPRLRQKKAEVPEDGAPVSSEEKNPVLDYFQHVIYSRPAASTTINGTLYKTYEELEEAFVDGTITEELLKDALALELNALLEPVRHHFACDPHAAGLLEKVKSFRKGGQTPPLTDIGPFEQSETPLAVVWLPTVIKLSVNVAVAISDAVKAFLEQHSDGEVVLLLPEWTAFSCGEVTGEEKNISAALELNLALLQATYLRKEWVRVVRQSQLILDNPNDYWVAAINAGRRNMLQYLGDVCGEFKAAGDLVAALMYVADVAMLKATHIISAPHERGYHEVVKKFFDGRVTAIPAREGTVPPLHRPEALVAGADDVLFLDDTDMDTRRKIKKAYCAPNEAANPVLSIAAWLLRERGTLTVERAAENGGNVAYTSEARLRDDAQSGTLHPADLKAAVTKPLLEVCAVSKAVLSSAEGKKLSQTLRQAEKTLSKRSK

[7] = target: T4, Tyrosyl-tRNA synthetase, putative (Trypanosoma cruzi (strain CL Brener)); experiment: Trypanosoma cruzi tyrosyl tRNA synthetase (TcYRS) SOP; assay type: functional; settings: 30 µM
[8] = target: Chromo domain-containing protein 1 (Saccharomyces cerevisiae (strain ATCC 204508 / S288c) (Baker's yeast)) (UniProt P32657); experiment: ScCHD-1 Enzyme Inhibition Assay; assay type: functional; settings: 30 µM; also: in the data most compounds retested in dose-response had high values
Chromo domain-containing protein 1 (Saccharomyces cerevisiae (strain ATCC 204508 / S288c) (Baker's yeast)), sequence (P32657 whole entry, the tested form may be a part): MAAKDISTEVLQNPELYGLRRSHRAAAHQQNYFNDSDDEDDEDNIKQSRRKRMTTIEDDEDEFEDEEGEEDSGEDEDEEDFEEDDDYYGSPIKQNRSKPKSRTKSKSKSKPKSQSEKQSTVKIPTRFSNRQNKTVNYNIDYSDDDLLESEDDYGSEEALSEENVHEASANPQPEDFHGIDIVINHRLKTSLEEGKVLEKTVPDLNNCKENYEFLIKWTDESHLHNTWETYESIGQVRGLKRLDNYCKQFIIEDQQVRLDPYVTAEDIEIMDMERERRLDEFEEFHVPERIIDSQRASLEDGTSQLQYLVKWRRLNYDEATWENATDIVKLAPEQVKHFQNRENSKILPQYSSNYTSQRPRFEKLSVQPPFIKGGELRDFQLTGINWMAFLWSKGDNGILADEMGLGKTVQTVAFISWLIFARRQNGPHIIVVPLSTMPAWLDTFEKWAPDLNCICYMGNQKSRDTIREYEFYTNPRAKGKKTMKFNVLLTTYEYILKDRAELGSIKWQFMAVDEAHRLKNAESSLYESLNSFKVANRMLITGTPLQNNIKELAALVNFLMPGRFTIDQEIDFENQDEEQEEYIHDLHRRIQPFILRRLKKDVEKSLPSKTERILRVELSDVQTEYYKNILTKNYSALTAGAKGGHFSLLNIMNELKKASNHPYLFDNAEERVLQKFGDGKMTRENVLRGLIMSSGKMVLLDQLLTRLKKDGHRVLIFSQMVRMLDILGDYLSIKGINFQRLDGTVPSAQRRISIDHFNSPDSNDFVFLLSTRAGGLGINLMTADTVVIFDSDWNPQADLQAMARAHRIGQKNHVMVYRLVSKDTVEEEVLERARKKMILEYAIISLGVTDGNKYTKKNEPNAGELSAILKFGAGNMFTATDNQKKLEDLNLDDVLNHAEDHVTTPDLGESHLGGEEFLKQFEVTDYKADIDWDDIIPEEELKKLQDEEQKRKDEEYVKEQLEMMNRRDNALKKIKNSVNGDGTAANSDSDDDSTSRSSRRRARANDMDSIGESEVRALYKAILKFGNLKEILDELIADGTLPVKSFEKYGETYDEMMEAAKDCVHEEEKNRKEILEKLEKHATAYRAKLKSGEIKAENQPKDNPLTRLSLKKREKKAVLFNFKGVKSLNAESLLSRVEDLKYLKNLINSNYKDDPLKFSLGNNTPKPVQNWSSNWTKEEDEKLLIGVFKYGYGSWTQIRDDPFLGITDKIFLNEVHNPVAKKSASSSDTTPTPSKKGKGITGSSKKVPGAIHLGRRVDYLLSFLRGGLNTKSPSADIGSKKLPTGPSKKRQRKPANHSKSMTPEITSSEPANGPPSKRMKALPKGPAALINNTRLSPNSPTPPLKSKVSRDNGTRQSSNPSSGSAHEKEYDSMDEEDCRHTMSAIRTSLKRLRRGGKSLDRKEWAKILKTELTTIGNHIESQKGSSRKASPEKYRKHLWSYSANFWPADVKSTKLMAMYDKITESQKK

Protein translocase subunit SecA (Escherichia coli (strain K12)), sequence (P10408 whole entry): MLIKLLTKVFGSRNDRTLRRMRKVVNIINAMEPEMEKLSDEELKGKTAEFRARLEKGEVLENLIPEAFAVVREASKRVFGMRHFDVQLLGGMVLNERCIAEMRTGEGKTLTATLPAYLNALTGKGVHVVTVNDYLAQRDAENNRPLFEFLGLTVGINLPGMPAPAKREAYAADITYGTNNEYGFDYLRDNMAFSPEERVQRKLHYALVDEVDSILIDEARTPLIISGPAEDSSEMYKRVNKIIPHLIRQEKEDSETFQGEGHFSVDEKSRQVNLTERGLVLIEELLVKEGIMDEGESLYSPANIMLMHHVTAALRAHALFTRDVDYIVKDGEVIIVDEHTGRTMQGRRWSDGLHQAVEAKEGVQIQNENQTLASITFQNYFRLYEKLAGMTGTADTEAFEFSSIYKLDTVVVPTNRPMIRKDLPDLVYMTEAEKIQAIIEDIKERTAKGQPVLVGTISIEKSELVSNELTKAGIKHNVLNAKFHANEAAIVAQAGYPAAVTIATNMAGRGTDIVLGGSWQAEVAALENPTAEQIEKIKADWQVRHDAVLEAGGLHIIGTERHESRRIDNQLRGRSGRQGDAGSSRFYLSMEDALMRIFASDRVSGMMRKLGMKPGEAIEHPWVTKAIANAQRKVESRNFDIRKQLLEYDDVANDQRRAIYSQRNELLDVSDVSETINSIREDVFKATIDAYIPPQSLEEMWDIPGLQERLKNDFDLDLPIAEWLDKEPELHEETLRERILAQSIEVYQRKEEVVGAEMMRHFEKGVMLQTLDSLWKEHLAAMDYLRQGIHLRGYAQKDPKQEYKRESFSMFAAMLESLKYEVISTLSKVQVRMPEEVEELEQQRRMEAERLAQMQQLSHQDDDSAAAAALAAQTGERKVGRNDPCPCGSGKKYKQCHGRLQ

SMILES | Percent Effect [1] | Percent Effect [2] | Percent Effect [3] | Percent Effect (Trypanosoma cruzi) | Percent Effect [4] | Percent Effect [5] | Percent Effect (Homo sapiens) | Percent Effect [6] | Percent Effect [7] | Percent Effect [8]
COC[C@@]12CC[C@@H](N3CCOCC3)C[C@H]1CCN(c1ncccn1)C2 | -6.56% | 13.5% | 17.1% | 6.5% | 19.9% | 14.7% | 0.0489% | 4.79% | 12.2% | 88.3%
COc1ccccc1-c1noc(CN2CCCC2Cn2cccn2)n1 (stereo not given) | -4.25% | -13.3% | 1.74% | 3.01% | -0.444% | 14.3% | 1.34% | 1.58% | 0% | -7.06%
COc1ncc(C2(O)CCN(Cc3cccs3)CC2)c(OC)n1 | -5.49% | 22.7% | -1.28% | 2.76% | -3.54% | 11.2% | 4.21% | 8.47% | 20% | -25.5%
CC1CCCCN1Cc1ccc(-c2ccccc2C(=O)O)cc1 (stereo not given) | -1.02% | 4% | 1.22% | -4.73% | 0.443% | 7.39% | 12.3% | 2.12% | 2.5% | -21.8%
Cc1ncccc1NC(=O)C1=NOC2(CCN(Cc3nccs3)C2)C1 (stereo not given) | -7.98% | -14.3% | 2.46% | -0.682% | 4.45% | 17.7% | -6.55% | 6.84% | 15.4% | 5.53%
CC(=O)N1CCC2(CC1)C(=O)N(CC1CC1)c1ccccc12 | -5.06% | 9.09% | -0.719% | -3.56% | 5.48% | 10.6% | 6.99% | 3.87% | 7.5% | -7.42%
CCc1cnc(CN2CCC(N(C)Cc3noc(C4CC4)n3)C2)o1 (stereo not given) | -3.48% | 0% | -1.21% | -2.24% | 4.3% | 0.175% | 5.76% | 0.98% | -2.35% | 0.446%
COCCN1CCCC1c1nccnc1Nc1nc(C)cs1 (stereo not given) | -2.72% | 12% | 5.33% | -2.56% | 3.98% | 7.55% | 21.3% | 9.52% | 15% | -24.9%
Cc1ccc(CCC(=O)N2CCCC(n3cncn3)C2)c(C)c1 (stereo not given) | -4.25% | 8% | 2.16% | -6.02% | 0.444% | 2.63% | -1.21% | 5.79% | 2.56% | 1.81%
Cc1cnn(CC2CN(CC(=O)N3CCc4ccccc43)CCO2)c1 (stereo not given) | -4.43% | 8% | 4.38% | -0.803% | 3.55% | 3.48% | 6.22% | 4.74% | -5.13% | -9.1%
Cc1nccn1-c1cccc(C2CCCN2S(=O)(=O)N(C)C)n1 (stereo not given) | -4.04% | 14.7% | 13.1% | 1.77% | -0.443% | 8.05% | 21% | 5.29% | 15% | -24.5%
Cc1nn(C)c(Cl)c1CNCc1ccc(OCC(N)=O)cc1 | -6.28% | 10.7% | 0.0227% | 4.42% | 2.22% | 10.9% | 16.6% | 1.58% | 12.8% | -10.2%
